# Laboratory results as given in the supplement of paper PMC6411743.
# ± gives the standard deviation of the averaged measurements. Of roughly 5,400 targets only a part is listed; those with the largest changes were picked by preference.
# Compound: Nc1nc2c(ncn2[C@@H]2O[C@H](COP(=O)(O)OP(=O)(O)OP(=O)(O)O)[C@@H](O)[C@H]2O)c(=O)[nH]1 [guanosine triphosphate]
# Experiment: NP40-soluble protein abundance relative to vehicle (solubility fold change) (ratio); higher = more soluble protein in presence of GTP
# Settings: concentration: 0.1mM
# Summary of the method: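 In three independent experiments, Jurkat crude lysate made by Dounce homogenisation was treated for 10 min at room temperature and then 3 min at 37 °C with eight concentrations ranging from 0.1 to 10 mM. It was then solubilised with 0.8% NP40 plus benzonase for 60 min at 4 °C and ultracentrifuged. The supernatant was TMT-labelled for LC-MS/MS, and each value is the fold change against the detergent-processed vehicle for the same replicate, using vsn-normalised intensities.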
# UniProt Q9H0D6, sequence (Q9H0D6 whole entry): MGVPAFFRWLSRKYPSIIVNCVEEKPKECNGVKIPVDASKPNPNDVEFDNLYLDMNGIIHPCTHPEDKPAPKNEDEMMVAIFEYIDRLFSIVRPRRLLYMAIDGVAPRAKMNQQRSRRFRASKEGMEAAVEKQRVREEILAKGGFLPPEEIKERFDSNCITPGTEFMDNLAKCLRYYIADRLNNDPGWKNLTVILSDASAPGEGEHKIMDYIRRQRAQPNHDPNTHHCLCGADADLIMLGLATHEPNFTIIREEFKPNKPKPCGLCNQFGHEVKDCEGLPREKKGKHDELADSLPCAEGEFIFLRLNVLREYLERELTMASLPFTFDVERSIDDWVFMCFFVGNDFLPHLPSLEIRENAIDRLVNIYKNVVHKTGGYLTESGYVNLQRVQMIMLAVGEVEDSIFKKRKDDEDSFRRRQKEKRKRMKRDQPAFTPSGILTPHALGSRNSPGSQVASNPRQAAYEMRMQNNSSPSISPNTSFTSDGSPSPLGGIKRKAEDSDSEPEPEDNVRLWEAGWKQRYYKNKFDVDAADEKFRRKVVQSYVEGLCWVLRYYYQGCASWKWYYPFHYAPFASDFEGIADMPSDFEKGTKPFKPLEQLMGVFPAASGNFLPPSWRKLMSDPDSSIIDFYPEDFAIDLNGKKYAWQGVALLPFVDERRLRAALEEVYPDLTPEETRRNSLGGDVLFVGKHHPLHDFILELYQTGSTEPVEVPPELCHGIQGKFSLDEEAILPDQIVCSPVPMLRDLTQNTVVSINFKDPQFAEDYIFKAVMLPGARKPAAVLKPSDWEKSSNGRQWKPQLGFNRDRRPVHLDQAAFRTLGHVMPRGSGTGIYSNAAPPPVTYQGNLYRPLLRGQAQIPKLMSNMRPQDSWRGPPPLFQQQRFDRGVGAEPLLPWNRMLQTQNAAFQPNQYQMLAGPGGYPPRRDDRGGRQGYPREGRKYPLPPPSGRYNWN
# UniProt Q9HC52, sequence (Q9HC52 whole entry): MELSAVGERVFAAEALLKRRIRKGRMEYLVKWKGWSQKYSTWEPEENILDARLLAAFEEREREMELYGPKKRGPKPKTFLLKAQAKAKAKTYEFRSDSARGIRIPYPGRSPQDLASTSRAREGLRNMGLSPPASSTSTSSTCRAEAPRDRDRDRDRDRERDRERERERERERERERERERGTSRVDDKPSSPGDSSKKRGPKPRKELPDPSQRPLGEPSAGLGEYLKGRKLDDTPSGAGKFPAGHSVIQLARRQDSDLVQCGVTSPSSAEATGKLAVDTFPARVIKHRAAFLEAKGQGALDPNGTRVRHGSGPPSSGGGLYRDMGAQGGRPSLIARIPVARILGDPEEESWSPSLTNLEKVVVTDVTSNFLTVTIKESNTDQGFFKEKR
# UniProt Q9H832, sequence (Q9H832 whole entry): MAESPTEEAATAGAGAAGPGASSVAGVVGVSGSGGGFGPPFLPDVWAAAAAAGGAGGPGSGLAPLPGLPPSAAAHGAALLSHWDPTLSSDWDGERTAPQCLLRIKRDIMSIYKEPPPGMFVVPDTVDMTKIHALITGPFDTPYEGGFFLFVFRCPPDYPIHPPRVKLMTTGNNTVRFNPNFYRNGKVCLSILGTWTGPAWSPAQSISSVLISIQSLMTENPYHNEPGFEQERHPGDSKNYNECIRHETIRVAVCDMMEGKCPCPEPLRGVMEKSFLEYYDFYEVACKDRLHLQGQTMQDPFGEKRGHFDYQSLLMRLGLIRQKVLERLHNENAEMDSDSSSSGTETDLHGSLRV
# UniProt Q9Y3L3, sequence (Q9Y3L3 whole entry): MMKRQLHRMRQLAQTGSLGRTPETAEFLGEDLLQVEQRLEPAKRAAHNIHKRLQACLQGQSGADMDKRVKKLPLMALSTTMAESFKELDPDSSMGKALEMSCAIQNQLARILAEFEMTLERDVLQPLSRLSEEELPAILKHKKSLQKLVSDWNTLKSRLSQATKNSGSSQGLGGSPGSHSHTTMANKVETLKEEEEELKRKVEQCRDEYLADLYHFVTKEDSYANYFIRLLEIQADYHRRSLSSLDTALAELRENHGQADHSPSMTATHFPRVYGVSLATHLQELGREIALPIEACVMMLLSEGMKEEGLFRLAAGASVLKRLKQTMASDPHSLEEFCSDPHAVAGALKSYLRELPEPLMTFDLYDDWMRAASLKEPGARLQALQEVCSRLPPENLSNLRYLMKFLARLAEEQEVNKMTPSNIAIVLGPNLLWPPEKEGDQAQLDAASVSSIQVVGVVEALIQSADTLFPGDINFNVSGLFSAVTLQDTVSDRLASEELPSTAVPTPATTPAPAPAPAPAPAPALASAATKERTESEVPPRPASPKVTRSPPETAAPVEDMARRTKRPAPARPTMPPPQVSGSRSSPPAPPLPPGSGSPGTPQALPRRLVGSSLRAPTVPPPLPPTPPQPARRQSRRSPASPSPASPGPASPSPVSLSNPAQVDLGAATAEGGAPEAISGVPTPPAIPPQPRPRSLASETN
# UniProt Q9UMX0, sequence (Q9UMX0 whole entry): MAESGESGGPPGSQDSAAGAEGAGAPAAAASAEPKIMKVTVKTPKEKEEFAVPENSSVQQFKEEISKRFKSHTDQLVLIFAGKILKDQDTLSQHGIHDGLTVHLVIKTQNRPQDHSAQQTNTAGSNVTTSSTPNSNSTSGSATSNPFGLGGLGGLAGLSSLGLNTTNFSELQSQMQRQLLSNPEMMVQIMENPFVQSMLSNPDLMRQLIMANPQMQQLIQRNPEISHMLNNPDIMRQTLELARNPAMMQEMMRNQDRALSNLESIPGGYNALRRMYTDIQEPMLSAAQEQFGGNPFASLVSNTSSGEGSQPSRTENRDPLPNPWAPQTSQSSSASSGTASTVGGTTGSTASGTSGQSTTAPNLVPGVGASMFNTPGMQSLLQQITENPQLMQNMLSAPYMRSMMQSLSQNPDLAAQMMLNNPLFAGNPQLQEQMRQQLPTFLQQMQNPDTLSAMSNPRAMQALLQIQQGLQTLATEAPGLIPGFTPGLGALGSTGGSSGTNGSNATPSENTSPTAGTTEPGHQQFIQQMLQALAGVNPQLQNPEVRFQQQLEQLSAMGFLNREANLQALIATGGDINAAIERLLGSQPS
# UniProt Q9UJ83, sequence (Q9UJ83 whole entry): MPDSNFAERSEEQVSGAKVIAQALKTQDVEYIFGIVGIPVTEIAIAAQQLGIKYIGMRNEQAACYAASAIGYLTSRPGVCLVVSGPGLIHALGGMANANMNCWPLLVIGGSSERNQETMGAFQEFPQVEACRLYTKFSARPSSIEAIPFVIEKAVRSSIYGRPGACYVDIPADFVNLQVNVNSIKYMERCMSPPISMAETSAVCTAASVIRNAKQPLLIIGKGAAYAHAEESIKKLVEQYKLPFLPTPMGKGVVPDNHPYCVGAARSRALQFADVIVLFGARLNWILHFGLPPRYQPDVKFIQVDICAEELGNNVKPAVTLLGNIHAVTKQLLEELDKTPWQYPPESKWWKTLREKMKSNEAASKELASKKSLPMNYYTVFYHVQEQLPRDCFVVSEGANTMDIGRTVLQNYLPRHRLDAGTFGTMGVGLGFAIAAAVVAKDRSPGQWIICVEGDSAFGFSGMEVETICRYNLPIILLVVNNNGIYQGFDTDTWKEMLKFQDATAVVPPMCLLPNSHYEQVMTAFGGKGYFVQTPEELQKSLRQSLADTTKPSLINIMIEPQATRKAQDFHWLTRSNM
# UniProt Q9Y4W6, sequence (Q9Y4W6 whole entry): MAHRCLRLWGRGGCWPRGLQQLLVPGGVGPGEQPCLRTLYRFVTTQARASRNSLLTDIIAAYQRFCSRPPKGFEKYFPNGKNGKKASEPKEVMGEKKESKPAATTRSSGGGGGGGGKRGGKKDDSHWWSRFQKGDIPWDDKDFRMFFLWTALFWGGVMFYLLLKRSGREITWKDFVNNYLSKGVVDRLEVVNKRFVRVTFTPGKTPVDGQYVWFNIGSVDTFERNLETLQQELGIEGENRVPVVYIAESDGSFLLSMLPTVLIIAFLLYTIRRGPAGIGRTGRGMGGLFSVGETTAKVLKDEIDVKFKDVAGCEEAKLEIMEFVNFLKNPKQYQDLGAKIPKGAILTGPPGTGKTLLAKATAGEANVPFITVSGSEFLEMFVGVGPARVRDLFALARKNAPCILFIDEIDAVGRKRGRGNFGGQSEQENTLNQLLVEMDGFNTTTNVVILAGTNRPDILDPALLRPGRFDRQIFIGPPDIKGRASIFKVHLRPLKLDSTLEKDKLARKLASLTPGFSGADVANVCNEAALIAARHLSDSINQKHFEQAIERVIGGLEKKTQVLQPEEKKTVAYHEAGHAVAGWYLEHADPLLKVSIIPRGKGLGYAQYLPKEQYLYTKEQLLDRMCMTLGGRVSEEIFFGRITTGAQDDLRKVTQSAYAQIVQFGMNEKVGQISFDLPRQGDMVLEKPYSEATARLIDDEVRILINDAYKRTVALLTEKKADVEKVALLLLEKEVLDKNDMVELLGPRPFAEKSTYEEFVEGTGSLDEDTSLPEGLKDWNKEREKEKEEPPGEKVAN
# UniProt Q9NVF7, sequence (Q9NVF7 whole entry): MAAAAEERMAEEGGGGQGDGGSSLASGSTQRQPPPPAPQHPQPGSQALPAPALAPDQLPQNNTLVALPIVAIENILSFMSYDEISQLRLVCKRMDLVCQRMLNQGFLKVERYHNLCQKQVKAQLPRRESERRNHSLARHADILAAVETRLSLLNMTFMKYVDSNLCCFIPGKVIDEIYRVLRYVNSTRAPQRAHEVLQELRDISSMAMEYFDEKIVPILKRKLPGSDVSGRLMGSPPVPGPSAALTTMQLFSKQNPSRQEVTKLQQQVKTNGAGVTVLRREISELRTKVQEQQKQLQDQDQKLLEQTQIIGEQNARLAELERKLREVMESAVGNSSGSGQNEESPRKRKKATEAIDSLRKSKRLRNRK
# UniProt Q9Y3E2, sequence (Q9Y3E2 whole entry): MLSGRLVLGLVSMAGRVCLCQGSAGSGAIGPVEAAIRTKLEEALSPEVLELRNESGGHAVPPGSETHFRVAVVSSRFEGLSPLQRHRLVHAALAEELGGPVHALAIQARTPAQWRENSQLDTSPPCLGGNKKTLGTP
# UniProt Q9Y333, sequence (Q9Y333 whole entry): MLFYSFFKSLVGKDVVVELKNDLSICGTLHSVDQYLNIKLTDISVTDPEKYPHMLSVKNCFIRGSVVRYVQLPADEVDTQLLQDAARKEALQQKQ
row,Target,NP40-soluble protein abundance
1,UniProt Q9UKV8,1.08 ± 0.065
2,FBXO28 (UniProt Q9NVF7),1.09 ± 0.028
3,BOLA1 (UniProt Q9Y3E2),0.909 ± 0.069
4,UniProt Q969P0|Q969P0-3,1.02 ± 0.066
5,FAM117A (UniProt Q9C073),1.31 ± 0.14
6,X5CMH5 (UniProt Q03519),1.09 ± 0.036
7,UniProt Q9UKZ1,1.52 ± 0.81
8,FAM120C (UniProt Q9NX05),1 ± 0.021
9,UniProt Q9H0F7|Q9H0F7-2|A0A0J9YXT0,1.02 ± 0.063
10,ZHX3 (UniProt Q9H4I2),0.975 ± 0.062
11,EXOSC4 (UniProt Q9NPD3),1.07 ± 0.061
12,UniProt Q9NVR5,0.928 ± 0.076
13,CBX8 (UniProt Q9HC52),1.01 ± 0.04
14,VPS35 (UniProt Q96QK1),1.03 ± 0.082
15,XRN2 (UniProt Q9H0D6),0.993 ± 0.025
16,UniProt Q9UMX0|Q9UMX0-2,0.999 ± 0.07
17,UniProt Q9Y3L3|Q9Y3L3-2,0.998 ± 0.025
18,UniProt Q9Y6A4,1.09 ± 0.027
19,UniProt Q96B97|Q96B97-2,0.941 ± 0.12

row,Target,NP40-soluble protein abundance
1,UTP18 (UniProt Q9Y5J1),1.06 ± 0.091
2,UniProt Q9UJ83|Q9UJ83-2|Q9UJ83-3,1.067 ± 0.0066
3,UniProt Q99707|Q99707-2,0.997 ± 0.019
4,UniProt Q9Y333,0.946 ± 0.08
5,UniProt Q9NW08|Q9NW08-2,1.08 ± 0.03
6,MTMR6 (UniProt Q9Y217),1.068 ± 0.0063
7,CLIC4 (UniProt Q9Y696),1 ± 0.088
8,UniProt Q9UJX5|Q9UJX5-3|Q9UJX5-2,1.2 ± 0.19
9,UniProt Q9C0B5|Q9C0B5-2,1.02 ± 0.049
10,NOP58 (UniProt Q9Y2X3),1.01 ± 0.049
11,UniProt Q9BX67,1.04 ± 0.013
12,UniProt Q9NY12|Q9NY12-2,1.04 ± 0.097
13,LARS (UniProt Q9P2J5),1.05 ± 0.078
14,DDX18 (UniProt Q9NVP1),1.084 ± 0.0038
15,ATP6V1D (UniProt Q9Y5K8),1.04 ± 0.016
16,AFG3L2 (UniProt Q9Y4W6),0.998 ± 0.016
17,UniProt Q9H832|Q9H832-2,1.04 ± 0.06
18,UniProt Q9Y2A7|Q9Y2A7-2,0.9505 ± 0.0043
19,SMARCD1 (UniProt Q96GM5),1.06 ± 0.036

# Same assay, conditions: concentration: 0.5mM
row,Target,NP40-soluble protein abundance
1,UniProt Q9UKV8,1.14 ± 0.053
2,FBXO28 (UniProt Q9NVF7),1.08 ± 0.13
3,BOLA1 (UniProt Q9Y3E2),0.941 ± 0.075
4,UniProt Q969P0|Q969P0-3,1 ± 0.048
5,FAM117A (UniProt Q9C073),0.983 ± 0.018
6,X5CMH5 (UniProt Q03519),1.08 ± 0.054
7,UniProt Q9UKZ1,1.19 ± 0.11
8,FAM120C (UniProt Q9NX05),1.04 ± 0.017
9,UniProt Q9H0F7|Q9H0F7-2|A0A0J9YXT0,1.03 ± 0.1
10,ZHX3 (UniProt Q9H4I2),0.94 ± 0.043
11,EXOSC4 (UniProt Q9NPD3),0.988 ± 0.057
12,UniProt Q9NVR5,0.944 ± 0.078
13,CBX8 (UniProt Q9HC52),1.04 ± 0.048
14,VPS35 (UniProt Q96QK1),1.04 ± 0.093
15,XRN2 (UniProt Q9H0D6),0.995 ± 0.027
16,UniProt Q9UMX0|Q9UMX0-2,0.998 ± 0.015
17,UniProt Q9Y3L3|Q9Y3L3-2,1 ± 0.045
18,UniProt Q9Y6A4,1.04 ± 0.076
19,UniProt Q96B97|Q96B97-2,0.938 ± 0.1

row,Target,NP40-soluble protein abundance
1,UTP18 (UniProt Q9Y5J1),1.16 ± 0.12
2,UniProt Q9UJ83|Q9UJ83-2|Q9UJ83-3,1.03 ± 0.11
3,UniProt Q99707|Q99707-2,1.01 ± 0.062
4,UniProt Q9Y333,0.98 ± 0.11
5,UniProt Q9NW08|Q9NW08-2,1.13 ± 0.075
6,MTMR6 (UniProt Q9Y217),1.02 ± 0.027
7,CLIC4 (UniProt Q9Y696),0.929 ± 0.063
8,UniProt Q9UJX5|Q9UJX5-3|Q9UJX5-2,1.24 ± 0.3
9,UniProt Q9C0B5|Q9C0B5-2,0.949 ± 0.024
10,NOP58 (UniProt Q9Y2X3),1.02 ± 0.019
11,UniProt Q9BX67,0.954 ± 0.065
12,UniProt Q9NY12|Q9NY12-2,1.06 ± 0.12
13,LARS (UniProt Q9P2J5),1.13 ± 0.15
14,DDX18 (UniProt Q9NVP1),1.11 ± 0.024
15,ATP6V1D (UniProt Q9Y5K8),1.06 ± 0.03
16,AFG3L2 (UniProt Q9Y4W6),0.996 ± 0.016
17,UniProt Q9H832|Q9H832-2,0.987 ± 0.061
18,UniProt Q9Y2A7|Q9Y2A7-2,1.002 ± 0.0081
19,SMARCD1 (UniProt Q96GM5),1.11 ± 0.065

# Same assay, conditions: concentration: 1mM
row,Target,NP40-soluble protein abundance
1,UniProt Q9UKV8,1.06 ± 0.045
2,FBXO28 (UniProt Q9NVF7),1.28 ± 0.18
3,BOLA1 (UniProt Q9Y3E2),0.943 ± 0.06
4,UniProt Q969P0|Q969P0-3,0.961 ± 0.07
5,FAM117A (UniProt Q9C073),1.28 ± 0.084
6,X5CMH5 (UniProt Q03519),0.978 ± 0.028
7,UniProt Q9UKZ1,1.4 ± 0.41
8,FAM120C (UniProt Q9NX05),1.04 ± 0.036
9,UniProt Q9H0F7|Q9H0F7-2|A0A0J9YXT0,0.914 ± 0.011
10,ZHX3 (UniProt Q9H4I2),0.994 ± 0.1
11,EXOSC4 (UniProt Q9NPD3),0.996 ± 0.015
12,UniProt Q9NVR5,0.923 ± 0.048
13,CBX8 (UniProt Q9HC52),1.13 ± 0.013
14,VPS35 (UniProt Q96QK1),0.913 ± 0.048
15,XRN2 (UniProt Q9H0D6),0.974 ± 0.017
16,UniProt Q9UMX0|Q9UMX0-2,1.09 ± 0.11
17,UniProt Q9Y3L3|Q9Y3L3-2,0.994 ± 0.018
18,UniProt Q9Y6A4,0.962 ± 0.024
19,UniProt Q96B97|Q96B97-2,0.962 ± 0.1

row,Target,NP40-soluble protein abundance
1,UTP18 (UniProt Q9Y5J1),1.13 ± 0.091
2,UniProt Q9UJ83|Q9UJ83-2|Q9UJ83-3,0.98 ± 0.05
3,UniProt Q99707|Q99707-2,0.987 ± 0.015
4,UniProt Q9Y333,0.973 ± 0.091
5,UniProt Q9NW08|Q9NW08-2,1.09 ± 0.12
6,MTMR6 (UniProt Q9Y217),0.967 ± 0.016
7,CLIC4 (UniProt Q9Y696),0.966 ± 0.1
8,UniProt Q9UJX5|Q9UJX5-3|Q9UJX5-2,1.15 ± 0.19
9,UniProt Q9C0B5|Q9C0B5-2,0.96 ± 0.018
10,NOP58 (UniProt Q9Y2X3),1.07 ± 0.075
11,UniProt Q9BX67,0.965 ± 0.026
12,UniProt Q9NY12|Q9NY12-2,1.17 ± 0.2
13,LARS (UniProt Q9P2J5),1.07 ± 0.18
14,DDX18 (UniProt Q9NVP1),1.08 ± 0.021
15,ATP6V1D (UniProt Q9Y5K8),1.04 ± 0.03
16,AFG3L2 (UniProt Q9Y4W6),0.946 ± 0.024
17,UniProt Q9H832|Q9H832-2,0.9687 ± 0.0042
18,UniProt Q9Y2A7|Q9Y2A7-2,0.972 ± 0.055
19,SMARCD1 (UniProt Q96GM5),1.09 ± 0.089
